# Source: PubChem (National Center for Advancing Translational Sciences (NCATS))
# Mm-Cpn inhibitor – Inhibitors of TCP-1 ring complex (TRiC) of Methanococcus maripaludis (MmCpn): qHTS. AID 504842, 2011. Chaperonin Mm-Cpn (Methanococcus maripaludis). 0.031% of 330,000 active. purified Mm-Cpn ATPase, ADP Transcreener TR-FRET. Potency, µM (titrated, usually from 76.9 µM), without a hit: at the highest dose activity, negative = inhibition, hits mostly inhibitors; further: potency means the concentration at half of the fitted maximal effect; nearly all actives have a fitted effect of over 80% in size
#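 ATPase turnover read by TR-FRET ADP competition (Eu cryptate antibody/ADP-d2, 665/590 nm): 10uM ATP final, 25nM Mm-CPN final, 30 min 37degC after 10-min compound preincubation, pH 7.4 Tris/KCl/MgCl2/DTT buffer.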
# CCT modulator – High-Throughput Screening for Modulators of Cytosolic Chaperonin Activity. activity change, % (test concentration not listed), hits read low. AID 651819, 2012. 0.3% of 360,000 active. purified chaperonin ATPase assay, HTRF ADP detection, 30 min; in the data active means activity change below about -30%
#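 We incubate TRiC, 40 or 20 nM final, with library compounds at 76 uM and 10 uM ATP for 30 min at 37 °C. ADP formed is detected with Transcreener HTRF reagents after 30 min at room temperature.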
# VDR inhibitor – Inhibitors of the vitamin D receptor (VDR): qHTS; 0.93% of 400,000 active; VDR-SRC2-3 peptide fluorescence polarization, 2 h; Potency, µM, without a hit: max response, negative = inhibition, actives largely listed as inhibitors; further: potency means the concentration at half of the fitted maximal effect
# Target sequence (P11473 whole entry, looked up): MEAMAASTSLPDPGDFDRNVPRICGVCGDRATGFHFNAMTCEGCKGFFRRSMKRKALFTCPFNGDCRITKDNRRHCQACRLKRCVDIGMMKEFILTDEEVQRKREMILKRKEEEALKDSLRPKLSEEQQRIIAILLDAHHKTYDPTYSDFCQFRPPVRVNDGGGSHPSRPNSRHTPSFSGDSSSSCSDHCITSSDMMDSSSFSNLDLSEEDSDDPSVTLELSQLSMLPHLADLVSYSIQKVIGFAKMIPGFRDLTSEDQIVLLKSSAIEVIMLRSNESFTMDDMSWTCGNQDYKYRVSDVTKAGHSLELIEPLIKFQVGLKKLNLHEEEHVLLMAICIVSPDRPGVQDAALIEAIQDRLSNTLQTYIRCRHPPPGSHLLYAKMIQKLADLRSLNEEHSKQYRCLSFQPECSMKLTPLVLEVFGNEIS
#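 Reagent solutions, kept cold and dark, are dispensed first; compounds are then pinned in at 23 nl, plates briefly spun, and incubated 2 h at ambient temperature. Inhibition of VDR–SRC2-3 peptide binding is read by fluorescence polarization.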
# G9a inh – qHTS Assay for Inhibitors of Histone Lysine Methyltransferase G9a; 8.8% of 350,000 active; Histone-lysine N-methyltransferase EHMT2 (Homo sapiens), Q96KQ7; G9a H3K9 monomethylation, AlphaScreen, 2 h; Potency, µM (titrated, usually from 102 µM), for inactives: at the top dose activity, negative = inhibition, hits mostly inhibitors; further: potency means the concentration at half of the fitted maximal effect; nearly all actives have a fitted effect of over 75% in size
# Target sequence (Q96KQ7 913-1193 limits assumed): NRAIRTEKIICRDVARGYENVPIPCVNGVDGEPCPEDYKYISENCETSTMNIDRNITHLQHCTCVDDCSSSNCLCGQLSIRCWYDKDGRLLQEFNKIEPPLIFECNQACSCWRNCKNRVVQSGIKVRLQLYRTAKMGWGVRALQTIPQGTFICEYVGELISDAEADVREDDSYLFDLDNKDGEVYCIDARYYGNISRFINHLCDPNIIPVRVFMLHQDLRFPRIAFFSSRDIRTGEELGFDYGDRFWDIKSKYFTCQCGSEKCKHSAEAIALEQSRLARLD
#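 AlphaScreen detection with an anti-monomethyl H3K9 antibody quantified product after a 2 h room-temperature reaction containing 500 nM biotinylated H3K9 peptide, 20 µM SAM and 20 nM enzyme, which had been preincubated 15 min with compound.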
# Sfp PPTase inh – qHTS Assay for Inhibitors of Bacillus subtilis Sfp phosphopantetheinyl transferase (PPTase); 3.5% of 310,000 active; AID 1490, 2009; 4'-phosphopantetheinyl transferase ffp (Bacillus subtilis), Q9F4F7; Biochemical Sfp PPTase activity, qHTS; Potency, µM, without a hit: largest response in the series, negative = inhibition, usual class: inhibitors;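 further: the enzyme is Sfp with the accession as filed and its product quenches rhodamine fluorescence; potency means the concentration at half of the fitted maximal effect; 0% = enzyme reaction without inhibitor and -100% = no enzyme wells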
#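 Fluorescence-quenching assay with 15 nM Sfp, 5 uM rhodamine-CoA and 12.5 uM BHQ-2-labelled ybbR peptide in pH 7.6 Hepes/MgCl2 buffer. Enzyme was pre-incubated with compound for 15 min at room temperature. Rate was taken from the 30-min fluorescence change (525/598 nm).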
# PLK1 PBD inh – qHTS for Inhibitors of PLK1-PDB (polo-like kinase 1 - polo-box domain): Primary Screen; 2.8% of 360,000 active; Potency, µM, without a hit: max response, negative = inhibition, usual class: inhibitors; AID 720504, 2013; Plk1 PBD binding of FITC phosphopeptide, fluorescence polarization; Serine/threonine-protein kinase PLK1 (Homo sapiens), P53350; further: potency means the concentration at half of the fitted maximal effect; series mostly up to about 57 µM; nearly all actives have a fitted effect of over 65% in size
# Starred values were filed as active, the others as inactive; ? = inconclusive; · = no result shown; ! = not confirmed by another sample; [ ] = another dose, or the depositor's remark. In the library only some 10% were active in any assay of this set; here they are far more common. Unless noted, the call rests on the fitted dose curve; in most records, active means well fitted curve in the direction sought with a large enough effect; inconclusive means small, poorly fitted or top-dose-only effect, or another doubt; inactive means no such curve, though single readings can be large; an effect the other way counts as inactive or inconclusive. Unless noted, on the % scale 0 is the no-effect control and ±100 the full control effect.
SMILES,Mm-Cpn inhibitor,CCT modulator,VDR inhibitor,G9a inh,Sfp PPTase inh,PLK1 PBD inh
COc1cccc(C2=NOC(C(=O)N3CCc4ccccc4C3)C2)c1 (configuration not stated),-2%,1,-11%,7.9µM*,5%,?
CCC(C)(C)n1nnnc1C(c1cc2cc(OC)ccc2[nH]c1=O)N1CCc2ccccc21 (configuration not stated),-3%,0,-11%,?,-38%,-4%
COc1ccc(-c2nnc(C3CCN(S(=O)(=O)c4ccccc4)CC3)o2)cc1,-3%,-1,0%,40µM*,-15%,-12%
c1ccc(-c2csc(=Nc3cccnc3)n2CC2CCCO2)cc1 (configuration not stated),1%,1,-12%,?,-3%,-9%
CC1CCN(CCCNC(=O)c2cc(Sc3ccc(F)cc3)nc3ccccc23)CC1,·,·,5%,1%[59 µM],·,·
CCc1nc(N2CCN(C(C)=O)CC2)c2c3c(sc2n1)CC(C(C)(C)C)CC3 (configuration not stated),0%,0,-28%,-20%,-22%,3%
CC(=O)N1c2ccc(S(=O)(=O)NCCC(=O)Nc3ccc(Br)c(C)c3)cc2CC1C (configuration not stated),·,·,9%,0%[59 µM],·,·
Clc1ccc(OCCCN2CCCCC2)c(Br)c1,1%[15.4 µM],-1,-3%,3.5µM*,-22%,0%
CCOC(=O)c1ccc([N+](=O)[O-])cc1NC(C)=O,2%,2,-15%,-4%,9%,-5%
COc1ccc(/C=N/NC(=O)c2nc(-c3ccccc3)cc(-c3ccccc3)n2)cc1OC,1%,0,6%,25%[59 µM],-8%,-6%
Cc1cc(C)cc(NC(=O)C2CCN(c3nc4ccccc4nc3C(F)(F)F)CC2)c1,·,·,7%,2%[59 µM],·,·
O=C(c1ccccc1Cl)N1CCCCC1CCN1CCOCC1 (configuration not stated),·,·,8%,5%[59 µM],·,·
COc1ccc(C(=O)N2CCC(N3CCN(c4ccccc4)CC3)CC2)cc1,-2%,-2,-9%,2.5µM*,?,4%
CN1CCOC(=O)/C1=N/Nc1cc(Cl)ccc1Cl,0%,0,-8%,35µM*,?,-10%
CCOc1ccc(CNC(=O)Cn2ccc3cc(S(=O)(=O)N4CCCCC4)ccc32)cc1,·,·,3%,-5%[59 µM],·,·
Brc1ccc(-c2cc3c(N4CCN(c5ccccc5)CC4)nccn3n2)cc1,·,·,1%,3%[59 µM],·,·
COc1cc(CN2CCC(C(=O)N3CCC(C)CC3)CC2)cc(Br)c1O,2%,-2,-12%,10µM*,-16%,-11%
N#Cc1cccc(S(=O)(=O)NCC(=O)NCc2ccc3c(c2)OCO3)c1,1%,-4,-10%,?,·,?
Cc1ccc2nc(-c3ccc(Cl)c(NC(=O)c4ccc5c(c4)OCCO5)c3)oc2c1,·,·,9%,7%[59 µM],·,·
Cc1nn(S(=O)(=O)c2ccc(F)cc2)c(C)c1S(=O)(=O)N1CCOCC1,0%,0,-3%,35µM*,6%,-3%
COC(=O)c1c(NC(=O)CN2CCN(Cc3ccc4c(c3)OCO4)CC2)sc(C)c1C,-3%,3,14%,-50%[59 µM],-1%,-7%
CCOC(=O)/C(C#N)=C/c1c(N2CCN(c3ccc(OC)cc3)CC2)nc2c(C)cccn2c1=O,-6%,-3,-1%,8.9µM*,2%,7%
OCc1ccc(N=Nc2ccccc2)cc1,·,-2,-16%,·,·,4%
Cc1ccc(C)c(Nc2nn3c(=O)c4ccc(C(=O)N(C)Cc5ccccc5)cc4nc3s2)c1,·,·,-10%,-29%[59 µM],·,·
CN1CCC(N(C)S(=O)(=O)c2ccc(NC(=O)COc3ccc([N+](=O)[O-])cc3)cc2)CC1,?,-2,-12%,13µM*,·,-1%
SMILES,Mm-Cpn inhibitor,CCT modulator,VDR inhibitor,G9a inh,Sfp PPTase inh,PLK1 PBD inh
O=C(NNc1c(Cl)cccc1Cl)c1sccc1Cl,1%,-1,-11%,13µM*,-5%,-4%
CCn1c(=O)c(C(=O)CN2CCN(S(=O)(=O)c3ccc(C)cc3C)CC2)c(N)n(Cc2ccccc2)c1=O,-1%,1,?,45µM*,15%,3%
COc1ccc(N2CCN(CCCNC(=O)C3CCCN(S(=O)(=O)c4cnc[nH]4)C3)CC2)cc1 (configuration not stated),-2%,0,22%,50µM*,3%,-4%
CN(C)c1oc(-c2ccco2)nc1S(=O)(=O)c1ccc(Br)cc1,-1%,0,-17%,1%[12.7 µM],·,2%
CC(C)c1ccc(NC2CCCN(C(=O)c3cnsn3)C2)cc1 (configuration not stated),0%,2,1%,35µM*,10%,-2%
Cc1ccc(NC(=O)CSc2nc3n[nH]c(C)c3c(=N)n2-c2ccccc2C)cc1C,·,·,5%,-14%[59 µM],·,·
Clc1ccc(OCCCNCc2ccccc2)c2ccccc12,1%,1,-11%,·,56µM*,-6%
CCC(CC)c1nnc(NC(=O)CCN2C(=O)c3ccccc3C2=O)s1,1%,0,-7%,-1%,5%,-4%
CC1=CC(C)C(C[N+]2(C)CCCCC2)C(C)C1 (configuration not stated),1%,-2,-10%,25µM*,-7%,?
C/C(=N\NC(=O)CN(c1ccccc1Br)S(C)(=O)=O)c1cccs1,-5%,-2,4%,·,12%,27µM*
CCS(=O)(=O)c1ccccc1C(=O)NC1CCCc2ccccc21 (configuration not stated),-1%,-2,-6%,40µM*,4%,-14%
Cc1ccc(-c2nnc(C3CCN(S(=O)(=O)c4ccc(C)c(C)c4)CC3)o2)cc1,·,·,-14%,?,·,·
O=C(Cc1ccc([N+](=O)[O-])cc1)N1N=C(c2ccncc2)CC1(O)C(F)(F)F (configuration not stated),-3%,-1,?,3%,11%,27µM*
Brc1ccc(CN2CCSCC2)cc1,1%,0,18%,20µM*,-9%,-8%
O=C(NCc1cccnc1)NC1(C(F)(F)F)Oc2ccc(Cl)cc2O1 (configuration not stated),-1%,-2,-26%,32µM*,0%,3%
O=C(Nc1ccc(N2CCCCC2)cc1)c1ccc([N+](=O)[O-])o1,-4%,1,6%,40µM*,7%,-21%
Cc1ccccc1N1CCN(Cc2ccc([N+](=O)[O-])o2)CC1,2%,-1,-4%,35µM*,-26%,-15%
